Assay outcomes from PubChem.
G9a inh-1: G9a (human) methyltransferase inhibition; G9a H3K9 monomethylation, AlphaScreen, 2 h; Potency, µM (titrated, usually from 102 µM), for inactives: top-dose activity, negative = inhibition, hits mostly inhibitors; actives 8.8% (n = 350,000); note: potency is the fitted concentration of half-maximal effect; % is set by controls: 0 for no effect and ±100 for the full control effect; nearly all actives have a fitted effect of over 75% in size
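Using a bead-based AlphaScreen, monomethylated H3K9 product from 2 h room-temperature reactions (G9a 20 nM, peptide 500 nM, SAM 20 uM) was detected with 0.5 ug/mL rabbit anti-H3K9me1 antibody.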
BAZ2B block: inhibitors of human BAZ2B bromodomain; Q9UIF8; AlphaScreen BAZ2B-H3K14Ac peptide displacement; Potency, µM (doses to about 114 µM), without a hit: at the top dose activity change, negative = inhibition, most hits filed as inhibitors; actives 4.4% (n = 360,000); note: potency is the fitted concentration of half-maximal effect; % is set by controls: 0 for no effect and ±100 for the full control effect; nearly all actives have a fitted effect of over 60% in size
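Compounds, titrated to a top concentration of 110 uM, were incubated 30 min at room temperature with preformed BAZ2B/acetyl-K14 H3 peptide complex (50 nM each). Proximity signal was measured by AlphaScreen after 20 min with beads.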
HP1b chromo inh: blocks HP1-beta chromodomain binding to methylated histone tails; P83916; AlphaScreen HP1-beta / biotin-H3K9me3 peptide binding; actives 0.56% (n = 390,000); Potency, µM (titrated, usually from 114 µM), inactives show at the top dose activity change, negative = inhibition, hits mostly inhibitors; note: potency is the fitted concentration of half-maximal effect; nearly all actives have a fitted effect of over 70% in size
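HP1-beta protein (50 nM final) preincubated 30 min at room temperature with biotinylated H3(1-18)K9me3 peptide (50 nM) in PBS pH 7.4, 0.01% Tween-20, then compound added for 30 min. AlphaScreen streptavidin donor/nickel chelate acceptor beads (10 ug/mL final), 30 min dark, luminescence read.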
L3MBTL1 block: blocks human L3MBTL1; actives 0.66% (n = 230,000); AlphaScreen L3MBTL1–H3K9me1 peptide binding; Potency, µM (series often up to 57.1 µM), inactives show at the top dose activity, negative = inhibition, hits mostly inhibitors; AID 485360; note: potency is the fitted concentration of half-maximal effect; % is set by controls: 0 for no effect and ±100 for the full control effect; nearly all actives have a fitted effect of over 60% in size
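L3MBTL1 50 nM + b-AHA-H3(1-15)K9me1 75 nM, 30 min RT; compound added, 30 min RT; streptavidin donor/Ni-chelate acceptor beads 10 ug/mL each final, 30 min RT dark; AlphaScreen read.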
JMJD2A Tudor inh: blocks the human JMJD2A Tudor domain; O75164; AlphaScreen JMJD2A-Tudor / H3K4me3 peptide binding; Potency, µM (doses to about 114 µM), for the others: top-dose activity change, negative = inhibition, actives largely listed as inhibitors; actives 4.4% (n = 390,000); AID 504339; note: potency is the fitted concentration of half-maximal effect; % is set by controls: 0 for no effect and ±100 for the full control effect; nearly all actives have a fitted effect of over 50% in size
12-hLO 8HQ R1: 12-hLO (human) inhibition, 8HQ series round 1 | shares compounds with BAZ2B block | purified 12-hLO, cuvette UV 234 nm product formation | Potency, µM, usual class: inhibitors | actives 60% (n = 35);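 active = compounds that slowed 12-hLO product formation enough to yield a measured IC50 potency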
JMJD2E inh-1: JMJD2E demethylase inhibition by 8HQ compounds | shares compounds with BAZ2B block | JMJD2E demethylase, FDH-coupled NADH fluorescence | Potency, µM (titrated, usually from 57 µM), for inactives: at the top dose activity, negative = inhibition, most hits filed as inhibitors | actives 89% (n = 130) | AID 493212
Target sequence (B2RXH2 1-337 limits assumed): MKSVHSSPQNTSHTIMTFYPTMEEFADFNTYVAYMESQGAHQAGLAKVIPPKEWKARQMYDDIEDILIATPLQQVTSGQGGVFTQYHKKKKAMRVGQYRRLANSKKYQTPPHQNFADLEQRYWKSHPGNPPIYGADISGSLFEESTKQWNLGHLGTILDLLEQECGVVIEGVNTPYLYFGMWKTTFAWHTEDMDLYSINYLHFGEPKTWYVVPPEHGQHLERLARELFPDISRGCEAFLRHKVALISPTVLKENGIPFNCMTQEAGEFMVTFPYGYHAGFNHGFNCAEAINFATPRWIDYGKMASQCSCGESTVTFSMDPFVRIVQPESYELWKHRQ
JMJD2E inh-2: JMJD2E (human) demethylase inhibition, confirmation; shares compounds with JMJD2A Tudor inh; Potency, µM (series often up to 56.8 µM), without a hit: at the highest dose activity change, negative = inhibition, hits mostly inhibitors; actives 93% (n = 140); Recombinant JMJD2E, FDH-coupled NADH fluorescence (FDH is formaldehyde dehydrogenase)
FDH inh: counter-screen for JMJD2E inhibitors: Pseudomonas putida formaldehyde dehydrogenase. shares compounds with JMJD2A Tudor inh. FDH enzyme assay, NADH fluorescence kinetic. Potency, µM (doses to about 56.7 µM), without a hit: at the highest dose activity, negative = inhibition, most hits filed as inhibitors. actives 10% (n = 140)
Target sequence (P46154 whole entry, looked up): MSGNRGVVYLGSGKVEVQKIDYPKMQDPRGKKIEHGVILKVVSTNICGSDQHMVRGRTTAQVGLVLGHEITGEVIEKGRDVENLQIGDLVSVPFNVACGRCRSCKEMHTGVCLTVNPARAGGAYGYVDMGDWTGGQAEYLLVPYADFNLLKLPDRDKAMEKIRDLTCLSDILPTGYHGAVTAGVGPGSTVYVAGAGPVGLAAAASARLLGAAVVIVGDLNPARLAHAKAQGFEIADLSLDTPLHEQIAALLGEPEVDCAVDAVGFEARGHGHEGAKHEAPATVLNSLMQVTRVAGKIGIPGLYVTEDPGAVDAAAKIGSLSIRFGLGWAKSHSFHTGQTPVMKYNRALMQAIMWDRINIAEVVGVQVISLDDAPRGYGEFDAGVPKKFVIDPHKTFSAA
JMJD2E MALDI inh: inhibitors of human JMJD2E demethylase; shares compounds with JMJD2A Tudor inh; recombinant JMJD2E demethylation, MALDI-TOF-MS; Potency, µM, usual class: inhibitors; actives 90% (n = 45); AID 2688;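 active = compounds whose IC50 for blocking JMJD2E demethylation is below 100 µM; inconclusive = dose dependent effect but IC50 above 100 µM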
G9a inh-2: confirmation of human histone methyltransferase G9a inhibitors. AID 588344. actives 89% (n = 370). G9a H3K9 monomethylation, AlphaScreen, 2 h. shares compounds with JMJD2A Tudor inh. Potency, µM, hits mostly inhibitors; note: potency is the fitted concentration of half-maximal effect; nearly all actives have a fitted effect of over 65% in size
RGS4 inh: confirmation of human RGS4 inhibitors | shares compounds with JMJD2A Tudor inh | RGS4 GAP activity, Transcreener GDP fluorescence polarization | Potency, µM, usual class: inhibitors | actives 80% (n = 25) | AID 602388
The depositor's hits bear a star; i = inactive; u = inconclusive; x = not tested or not shown; [ ] = dose if it differs, or a comment. Shown are actives, neighbours in structure and some others; about 11% of the full set was active somewhere. Unless noted, calls come from the whole dose curve; as a rule, active = well fitted curve in the direction sought with a large enough effect; inconclusive = small, poorly fitted or top-dose-only effect, or another doubt; inactive = no such curve, though single readings can be large; an effect the other way counts as inactive or inconclusive.

SMILES	G9a inh-1	BAZ2B block	HP1b chromo inh	L3MBTL1 block	JMJD2A Tudor inh	G9a inh-2	others
Cc1ncc(COC(=O)C(C)C)c2cc(C(=O)Nc3ccccc3C(F)(F)F)c(=O)oc12	34.6%[59 µM]	8.5%	56.6%	x	-4.6%	x
CCC(=O)NC(c1ccc(C)cc1)c1cc(Cl)c2cccnc2c1O (stereo not drawn)	x	x	34.9%	39.9%	-7.5%	x	12-hLO 8HQ R1=i;JMJD2E inh-1=6.9%;JMJD2E inh-2=6.9%;FDH inh=-9.1%
COc1cccc(NC(=O)Cc2nnc(SCC(=O)c3ccccc3)n2C)c1	0.355µM*	10.7%	24.2%	23.6%	-11.8%	0.71*
Cc1cccc2sc(N(Cc3cccnc3)C(=O)C3COc4ccccc4O3)nc12 (stereo not drawn)	8.1%[59 µM]	-5.2%	15.9%	x	-5.8%	x
CCOc1cc(CNc2ccccc2SC)ccc1O	u	56.2µM*	x	x	x	7.96*
COc1ccc(CCNC(=O)C(=O)NCC(c2ccco2)S(=O)(=O)c2ccccc2)cc1OC (stereo not drawn)	-21.3%[59 µM]	-6.1%	32.6%	x	-10.7%	x
O=c1cc(CO)oc(CN2CCN(c3ccccc3F)CC2)c1O	u	-31.3%	19.6%	7.8%	u	x
CN(C)C1CCN(Cc2cc(COCc3ccccc3)c3cccnc3c2O)C1 (stereo not drawn)	-37.9%[12.7 µM]	10µM*	26.2%	10µM*	31.6µM*	x	JMJD2E inh-1=11.5µM*;JMJD2E inh-2=7.94µM*;FDH inh=-18.2%
COc1ccc(-c2nnc(SCC(=O)NC(=O)Cc3ccccc3)n2C)cc1	u	6.4%	34.6%	-0.1%	4.7%	u
CCCOc1ccc(C(=O)Nc2ccc(N(C)C)cc2)cc1	u	-30.0%	12.2%	x	-26.7%	1*
Cc1nn(-c2cccc(Cl)c2)c2nc(-c3cccnc3)cc(C(F)(F)F)c12	-4.1%[59 µM]	5.2%	55.0%	x	13.8%	x
Cn1c(SCC(=O)NC(C)(C)C)nnc1-c1cccc(NC(=O)c2ccccc2F)c1	u	7.2%	16.2%	x	u	1.42*
CCc1cccc(C)c1NC(=O)c1cc(C)nc2c1c(C)nn2-c1cccc(Cl)c1C	-3.5%[59 µM]	7.5%[57.1 µM]	27.3%	x	2.6%	x
COc1ccc(N2CCN(c3nc(NC(C)(C)C)nc(N4CCCCC4)n3)CC2)cc1	u	3.16µM*	u	-27.7%	u	12.6*
COc1ccc(C(=O)NC(=S)N2CCCc3ccccc32)cc1OC	u	u	-13.0%	-8.0%[11.4 µM]	u	x
Oc1cc(Nc2ccc(N3CCCCC3)cc2)cc2cccnc12	2.0%[12.7 µM]	35.5µM*	x	u	x	x	JMJD2E inh-1=28.2µM*;JMJD2E inh-2=28.2µM*;FDH inh=-18.2%;JMJD2E MALDI inh=34.4*
CCOc1cc(CN2CCN(S(=O)(=O)c3ccc(C)cc3)CC2)ccc1OC	0.891µM*	50.1µM*	u	x	25.1µM*	32.4*
COc1cccc(OCC(=O)NCCS(=O)(=O)N2CCN(c3ccccc3F)CC2)c1	11.7%[59 µM]	-4.7%	12.5%[57 µM]	x	-14.7%	x
O=C(CN1CCN(c2ccc(O)cc2)CC1)Nc1ccccc1C(=O)NCCc1ccccc1	u	-7.3%	u	-15.8%	u	1.26*
COc1ccccc1-c1nccc(NCc2cnc(C)cn2)n1	x	x	x	x	x	x	RGS4 inh=26.7*
CCCCOC(=O)Nc1ccc(N(C)C)cc1	1.58µM*	39.8µM*	u	-18.1%	79.4µM*	1.59*
COC(=O)C1=C[C@@H](C(=O)OC)C2C3=C(C(=O)[C@@]2(C)NC(=O)c2ccccc2)[C@H](C)[C@@H]2C(=O)N(C)C(=O)[C@@H]2[C@@H]3C1 (stereo partly drawn)	x	x	7.5%	x	-15.9%	x
COc1ccc(N/C(C)=C/C(=O)c2ccccc2)cc1	u	u	u	-3.5%	u	x
CCC(=O)NC(c1ccc(Br)o1)c1cc(Cl)c2cccnc2c1O (stereo not drawn)	x	x	x	x	-17.8%	x	12-hLO 8HQ R1=i;JMJD2E inh-1=10µM*;JMJD2E inh-2=10µM*;FDH inh=-27.3%
Oc1c(CN2CCCCC2)cc(COCc2ccccc2)c2cccnc12	u	6.31µM*	19.2%	12.6µM*	20µM*	x	JMJD2E inh-1=3.98µM*;JMJD2E inh-2=3.98µM*;FDH inh=-27.3%
SMILES	G9a inh-1	BAZ2B block	HP1b chromo inh	L3MBTL1 block	JMJD2A Tudor inh	G9a inh-2	others
CCNC(=S)NNC(=O)c1cccnc1	24.8%[59 µM]	5.8%	23.1%	9.1%	-22.1%	x
CN(C)c1ccc(NC(=O)CCSc2nc(-c3ccco3)cc(C(F)(F)F)n2)cc1	0.708µM*	u	-2.6%	x	u	1.26*
CCN(CC)c1ccc(NC(=O)COC(=O)Cc2ccsc2)cc1	2.82µM*	44.7µM*	u	u	50.1µM*	6.31*
COc1ccc(-c2nnc(SCC(=O)c3ccc(NC(C)=O)cc3)o2)cc1OC	0.9%[59 µM]	-2.4%	56.8%	x	-22.9%	x
O=c1[nH]c2cc3c(cc2cc1CN(Cc1cccs1)Cc1nnnn1Cc1ccco1)OCCO3	u	x	-24.1%	u	u	x	RGS4 inh=9.47*
Cc1cc2n(n1)SC(Nc1cccc3ccccc13)N2 (stereo not drawn)	0.631µM*	-1.8%	-5.6%	-10.8%	50.1µM*	0.71*
COc1cccc(OCCOCCOc2ccc(C)cc2[N+](=O)[O-])c1	15.2%[59 µM]	31.1%	142.8%	13.4%	-10.6%[57.1 µM]	x
CCCn1c(=O)n(-c2ccccc2)c(=O)c2sc3ccccc3c21	-30.8%[59 µM]	-6.7%	22.1%	x	-4.6%	x
NC(=O)CSc1nnc(-c2ccccn2)n1Cc1ccco1	-34.4%	-38.0%	17.1%	-9.0%	0.0%	x
O=C(COC(=O)c1ccccc1O)NNC(=O)c1ccc(Br)cc1	u	-4.8%	39.7%	-7.4%	-1.4%	x
Cn1cccc1C(=O)N1CCC2(CCN(Cc3ccccc3)CC2)CC1	-6.6%[12.7 µM]	x	x	x	x	x
Cn1c(SCC(=O)Nc2ccc3c(c2)oc2ccccc23)nnc1-c1ccccc1	2µM*	0.8%	-2.4%	x	u	7.08*
